This is an account of results in PubChem BioAssay (NCI).

This is part of a sample that, as a whole, favours compounds with a hit. Of some 83,000 tested, about 20% had one in any assay.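 Results are percent growth after 48 hours of single-concentration exposure. 100 means growth as in untreated cells, lower positive values show inhibition; negative values down to -100 show cell death.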 A number with no mark means an inactive call. Activity calls are given as the source filed them. Rule for the calls: active = growth percent below 10; inactive = the rest.

Holding throughout (test): NCI-60 one-dose screen, 48 h (100 = growth as untreated, 0 = no growth, -100 = all killed)
What all share (conditions): 10 µM unless noted

The test system of experiment [1] is DU-145 prostate.
For experiment [2], the system named is MALME-3M melanoma.
The test system of experiment [3] is MDA-MB-231 breast.
For experiment [4], the system named is RXF 393 renal.
Experiment [5] concerns SF-268 CNS.
Experiment [6] concerns SF-295 CNS.
Experiment [7] relates to SF-539 CNS.
Experiment [8] concerns UACC-257 melanoma.
The test system of experiment [9] is M14 melanoma.
For experiment [10], the system named is HCT-15 colon.
The subject of experiment [11] is HT29 colon.
Experiment [12] has as its system SNB-75 CNS.
Experiment [13] has as its system SNB-19 CNS.
In experiment [14] the test system is U251 CNS.
Experiment [15] relates to PC-3 prostate.
Experiment [16] concerns LOX IMVI melanoma.
In experiment [17] the test system is UACC-62 melanoma.
Experiment [18] relates to SK-MEL-28 melanoma.
The subject of experiment [19] is SK-MEL-5 melanoma.

Regarding `CC(=O)O[C@H]1C(=O)[C@@]2(C)[C@H]([C@H](OC(=O)c3ccccc3)[C@]3(O)C[C@H](OC(=O)[C@H](OC(=O)CCC(=O)OC4CCC(S/N=C(N)/N=C(\N)N(C)C)CC4)[C@@H](NC(=O)c4ccccc4)c4ccccc4)C(C)=C1C3(C)C)[C@]1(OC(C)=O)CO[C@@H]1C[C@@H]2O` (stereo partly drawn), the growth in experiment [1] was 0.0949% (active); in experiment [2], 66.8%; in experiment [3] it was 22.8%; in [4], 10.6%; in [5], 38.1%; in experiment [6], -10.5% (active). Further, the growth is -19.7% (active) in [7]; 58% in experiment [8]; 30.1% in experiment [9]; 25.3% in experiment [10]; 5% (active) in experiment [11]; -22.3% (active) in [12]. Besides, the growth in [13] was 29.8%; in experiment [14] it was 17.1%; in experiment [15], 28.4%; in experiment [16], 42.9%.
Consider `COc1ccc(SC2c3cc(OC)c(OC)cc3Oc3nc(N)c(C#N)c(N)c32)cc1` (stereo not drawn), for which the growth in [1] was -82.8% (active); in experiment [2] it was -68.9% (active); in [3] it was -67.5% (active); in experiment [4] it was -79.5% (active); in experiment [5] it was -61.8% (active); in experiment [6], -69.5% (active). Further, the growth was -96.6% (active) in experiment [7]; -43% (active) in experiment [8]; -87.2% (active) in [9]; -62.2% (active) in experiment [10]; -24.9% (active) in experiment [11]; -65.2% (active) in experiment [12]. The growth was -83% (active) in experiment [13]; -98.6% (active) in experiment [14]; -76.8% (active) in experiment [15]; -75.1% (active) in experiment [17]; -92.7% (active) in [16]; -70.1% (active) in [18].
For the compound `CC(=O)c1cc(C(=O)c2ccc3c(c2)Sc2ccccc2N3)n2ccccc12`, the growth was 1.94% (active) in experiment [1]; 53.1% in experiment [2]; 17.9% in [3]; 7.01% (active) in [4]; 29.7% in experiment [5]; 8.93% (active) in [6]. Besides, the growth in experiment [7] is -38.3% (active); in experiment [8], 51.4%; in experiment [9], 20.1%; in [10], 17.9%; in experiment [11], -13.1% (active); in experiment [12], 13.1%. For the same compound, the growth was 30.9% in experiment [13], 9.6% (active) in experiment [14], 22.2% in [15] and 20.8% in experiment [16].
With `C=C1C(=O)O[C@H]2[C@H]1CC/C(COC(=O)NCc1ccc(OC)c(OC)c1)=C\CC[C@@]1(C)O[C@@H]21`, the growth in experiment [1] is 28.6%; in [2], 61.5%; in [3], 55%; in experiment [4] it was 20.7%; in experiment [5] it was 79.8%; in [6] it was 88.2%. In addition, the growth is 42.9% in experiment [7]; 64.2% in experiment [8]; 61.5% in experiment [9]; 50.7% in [10]; 28.8% in experiment [11]; 58.7% in experiment [12]. For the same compound, the growth in experiment [13] is 87.2%; in experiment [14], 86.5%; in experiment [15], 78.4%; in experiment [16] it was 69.4%.
As to `CCNC(=O)Oc1ccc(/C(=C(\C)c2ccc(Cl)cc2)c2ccc(OCCN3CCCCC3)cc2)cc1`, the growth in experiment [1] was 72.8%; in experiment [2], -8.7% (active); in [3], 51.8%; in experiment [4], 49.1%; in experiment [5] it was 55%; in experiment [6], 42.7%. The growth in [7] was 47.8%; in experiment [8], -33.9% (active); in experiment [9], -46.5% (active); in experiment [10] it was 2.75% (active); in experiment [11] it was 0.431% (active); in [12], 61.7%. Also, the growth in experiment [13] was 64.5%; in [14], 32.9%; in [15], 28.7%; in [17], -45.7% (active); in [16] it was 10.6%; in [18] it was -30.4% (active).
Turning to `CN1CCN(c2nc(NCCCNc3ccnc4cc(Cl)ccc34)c3ccccc3n2)CC1`, the growth was 59.8% in [1]; -66.3% (active) in experiment [2]; -8.42% (active) in experiment [3]; 43.3% in experiment [4]; 66.2% in experiment [5]; 62.5% in experiment [6]. The growth is -71% (active) in experiment [7]; 17.7% in experiment [8]; -85.6% (active) in experiment [9]; 52.7% in experiment [10]; 6.44% (active) in experiment [11]; 79.6% in experiment [12]. The growth in experiment [13] was 45.4%; in experiment [14], 2% (active); in [15], 43.4%; in [17], -65.7% (active); in [16], -43.8% (active); in [18], -48.5% (active).
As to `COc1ccc(-c2nc(SCC(=O)Nc3ccc(C(=O)/C=C/c4ccc(Cl)cc4)cc3)[nH]c(=O)c2C#N)cc1`, the growth in [1] is 103%; in experiment [2], 95.4%; in experiment [3], 38.1%; in experiment [4], 97.3%; in experiment [5] it was 102%; in experiment [6], 98.5%. In addition, the growth in [7] was 85.8%; in [8] it was 102%; in experiment [9], 77.9%; in [10], 97.9%; in experiment [11] it was 103%; in experiment [12] it was 85.2%. The growth in experiment [13] was 39.4%; in experiment [14] it was -15.3% (active); in experiment [15], 93.6%; in experiment [16] it was -79.4% (active).
Consider `O=C(Cc1ccc(/C=C/C(=O)c2ncc[nH]2)cc1)Nc1ccc(F)cc1`, for which the growth in experiment [1] was 15.9%; in experiment [2] it was 96.6%; in experiment [3], 22.6%; in experiment [4], 19.3%; in experiment [5], 27.7%; in experiment [6], 33.1%. Moreover, the growth is -21.7% (active) in experiment [7]; 92.1% in experiment [8]; 54.9% in [9]; 5.31% (active) in experiment [10]; 3.91% (active) in experiment [11]; 20.4% in [12]. The growth in [13] was 14.2%; in [14], 8.1% (active); in [15], 32.9%; in experiment [17], 40.5%; in experiment [16], 2.77% (active); in [18], 87.2%.
As to `O=C1C=CC(=O)N1c1ccc2c(c1)Cc1cc(F)ccc1-2`, the growth in [1] is 112%; in [2] it was 94.4%; in experiment [3], 92.3%; in experiment [4] it was 92.2%; in experiment [5], 99.7%; in [7], 101%. Further, the growth in experiment [8] is 64.7%; in experiment [9], 107%; in experiment [10], 97.1%; in [11], 95%; in experiment [12], 75.8%; in experiment [13] it was 90.7%. Besides, the growth is 88.9% in [14]; 98.1% in experiment [19]; 91.6% in experiment [17]; 104% in [16]; 99.9% in experiment [18].
